# Measurements reported in PubChem BioAssay AID2567 (National Center for Advancing Translational Sciences (NCATS), 2010).
# Records with an inconclusive call do not appear. A call without a number means that no potency is given here. The source made the active and inactive calls. Calls follow the shape of the dose curve; as a rule, active = well fitted antagonist curve with a large enough effect in the main read-out, with a control signal flat; inconclusive = small, poorly fitted or top-dose-only effect; inactive = no such curve, though single readings can be large or run the other way.
# Target: Neuropeptide S receptor (Homo sapiens) (UniProt Q6W5P4)
# Test: Confirmation Concentration-Response Assay for Antagonists of the Neuropeptide S Receptor: Calcium Signal Transduction, SAR for Probe
# Settings: CHO-NPSR cells, NPS-induced calcium fluorescence, FDSS; series mostly up to 19.3 µM
# Procedure, shortened: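 CHO cells stably expressing human NPSR, loaded with calcium dye; compounds added, then stimulated with NPS (60 nM in stimulation reagent). Fluorescence (Ex 480, Em 520–560 nm) recorded kinetically on FDSS; AC50 from Hill fit.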
# Sequence of Neuropeptide S receptor (Homo sapiens) (Q6W5P4 whole entry, looked up): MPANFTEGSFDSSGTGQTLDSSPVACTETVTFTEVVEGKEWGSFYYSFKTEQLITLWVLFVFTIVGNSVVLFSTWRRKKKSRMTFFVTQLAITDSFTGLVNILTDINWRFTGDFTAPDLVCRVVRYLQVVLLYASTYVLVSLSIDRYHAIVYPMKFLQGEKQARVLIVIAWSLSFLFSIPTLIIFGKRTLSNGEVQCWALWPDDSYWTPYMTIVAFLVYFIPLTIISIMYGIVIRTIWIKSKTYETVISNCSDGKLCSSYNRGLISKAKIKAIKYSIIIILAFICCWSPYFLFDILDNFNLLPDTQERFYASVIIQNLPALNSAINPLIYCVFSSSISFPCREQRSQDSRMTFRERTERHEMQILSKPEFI
row,Compound,Potency
1,CCCN1C(=O)/C(=C\C=C2/C=CN(CC)c3ccccc32)SC1=S,inactive
2,Cc1c(P(=S)(c2ccccc2)c2ccccc2)c2ccccc2n1C(=O)Cc1ccccc1,inactive
3,C[n+]1cc(C(O)(c2ccccc2)c2ccccc2)n2ccccc21,inactive
4,N=C1c2ccccc2CN1c1ccc(N2CCOCC2)c(S(=O)(=O)Nc2ccc(Cl)cc2)c1,1.41 µM (active)
5,COc1ccc(C(=O)N(Cc2ccco2)Cc2cccs2)c(O)c1,inactive
6,Cc1nc2ccccn2c1P(=O)(c1ccccc1)c1ccccc1,inactive
7,COc1ccc(C2c3c(ncn(Cc4ccccc4)c3=N)Oc3ccc4ccccc4c32)cc1OC (stereo not given),1.39 µM (active)
8,Cn1nc(-c2ccc(Cl)cc2)nc2c(=O)n(C)c(=O)nc1-2,inactive
9,COc1cccc(C2c3c(ncn(-c4ccccc4OC)c3=N)Oc3ccc4ccccc4c32)c1 (stereo not given),1.1 µM (active)
10,Cc1ccc(S(=O)(=O)Nc2cccc3ncccc23)s1,3.16 µM (active)
11,COc1ccc(C2c3c(nc(Cc4ccccc4)[nH]c3=O)Oc3ccc4ccccc4c32)cc1OC (stereo not given),inactive
12,COc1ccc(C2c3c(n(CCc4ccccc4)cnc3=N)Oc3ccc4ccccc4c32)cc1OC (stereo not given),inactive
13,O=C1OC(c2ccccc2)(c2ccccc2)N2CCN(C(=O)NCc3ccc(F)cc3)CC12 (stereo not given),0.139 µM (active)
14,COc1cccc(C2c3c(ncn(-c4ccccc4C)c3=N)Oc3ccc4ccccc4c32)c1 (stereo not given),5.52 µM (active)
15,Cc1c(P(=S)(c2ccccc2)c2ccccc2)c2ccccc2n1C/C=C/c1ccccc1,inactive
16,C(=N\Nc1nc(-c2ccccn2)nc2ccccc12)/c1ccccc1,inactive
17,COc1cccc(C2c3c(ncn(-c4ccncc4)c3=N)Oc3ccc4ccccc4c32)c1 (stereo not given),4.38 µM (active)
18,CCCCOc1ccc(OCCCN2CCOCC2)cc1,inactive
19,COc1cccc(C2c3c(ncn(-c4ccc(C(C)(C)C)cc4)c3=N)Oc3ccc4ccccc4c32)c1 (stereo not given),5.52 µM (active)
20,CCOC(=O)c1cnc(-n2nc(C)cc2C)nc1NC1CCCC1,2.82 µM (active)
21,COc1ccc(C2c3c(nc(CCCc4ccccc4)[nH]c3=O)Oc3ccc4ccccc4c32)cc1OC (stereo not given),inactive
22,Cc1c(P(=S)(c2ccccc2)c2ccccc2)c2ccccc2n1CCc1ccccc1,inactive
23,S=C(Nc1ccccc1)Nc1nccs1,inactive
24,C/C(=N\Nc1ncc(Cl)cc1Cl)c1ccccn1,2.51 µM (active)
25,COc1cccc(C2c3c(ncn(-c4ccccn4)c3=N)Oc3ccc4ccccc4c32)c1 (stereo not given),5.52 µM (active)
26,COc1ccc(-n2cnc3c(c2=N)C(c2cccc(OC)c2)c2c(ccc4ccccc24)O3)cc1 (stereo not given),4.38 µM (active)
27,COc1cccc(C2c3c(ncn(-c4ccc(C)cc4)c3=N)Oc3ccc4ccccc4c32)c1 (stereo not given),3.48 µM (active)
28,COc1ccc2c(c1)Oc1ncn(CCN3CCOCC3)c(=N)c1C2c1ccc(OC)c(OC)c1 (stereo not given),11 µM (active)
29,C/C(=N\NC(=S)NC1CCCCC1)c1c(F)cccc1F,inactive
30,COc1ccc(C2c3c(n(Cc4ccccc4)cnc3=N)Oc3ccc4ccccc4c32)cc1OC (stereo not given),inactive
